Consider 92 molecules from PubChem BioAssay AID2221 (Broad Institute, 2009).

Where “and” joins values, the source holds several entries; their conditions need not be identical. Equal entries are not always repeated. In all, about 290,000 compounds went through this assay and about 2,200 (0.76%) were called active. What follows is part of a selection rich in actives, with near analogues and random picks from the rest. A number with no mark means an inactive call. Cut-off read from the data, not from the text of the source: active = inhibition above about 30%; inconclusive = no clear call, values can overlap the other calls; inactive = below that.

The target in this test is Protein RecA (Mycobacterium tuberculosis (strain ATCC 25618 / H37Rv)) (UniProt P9WHJ3). As to the kind of experiment: Mtb RecA intein splicing inhibitors, primary screen, biochemical, fluorescence, HTS (AID 2221).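 Note: 0% = vehicle wells and 100% = reference inhibitor control wells.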 The settings on record: cell-free RecA intein splicing, active compounds read high, concentration not given here.
Protein RecA (Mycobacterium tuberculosis (strain ATCC 25618 / H37Rv)), sequence (P9WHJ3 whole entry, looked up): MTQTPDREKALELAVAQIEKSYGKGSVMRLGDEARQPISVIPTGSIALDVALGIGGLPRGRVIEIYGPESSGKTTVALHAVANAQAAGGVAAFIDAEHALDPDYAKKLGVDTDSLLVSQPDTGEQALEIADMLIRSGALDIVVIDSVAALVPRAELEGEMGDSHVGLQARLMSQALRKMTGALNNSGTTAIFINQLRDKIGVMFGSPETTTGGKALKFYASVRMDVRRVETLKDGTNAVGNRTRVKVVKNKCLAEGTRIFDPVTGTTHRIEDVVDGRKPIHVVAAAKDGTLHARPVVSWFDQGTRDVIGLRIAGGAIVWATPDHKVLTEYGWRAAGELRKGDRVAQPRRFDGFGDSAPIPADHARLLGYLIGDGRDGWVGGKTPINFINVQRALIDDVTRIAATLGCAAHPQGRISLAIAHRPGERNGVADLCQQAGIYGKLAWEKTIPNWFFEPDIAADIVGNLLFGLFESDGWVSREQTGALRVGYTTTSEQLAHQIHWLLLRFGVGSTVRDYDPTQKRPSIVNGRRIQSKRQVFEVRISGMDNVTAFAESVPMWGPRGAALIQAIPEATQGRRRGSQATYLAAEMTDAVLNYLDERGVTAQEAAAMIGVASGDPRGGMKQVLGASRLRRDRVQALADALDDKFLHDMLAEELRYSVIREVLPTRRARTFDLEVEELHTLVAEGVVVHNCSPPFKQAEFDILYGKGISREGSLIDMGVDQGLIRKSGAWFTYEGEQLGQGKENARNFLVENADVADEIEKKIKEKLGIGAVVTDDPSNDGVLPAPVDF
As a reminder, the inhibition is the drop in the measured response relative to a control, in per cent. For the molecule `Cc1nnc(NC(=O)C(c2ccccc2)c2ccccc2)s1`, the inhibition is 1.12%.

As to `CCOP(=O)(OCC)C(Nc1ccc([N+](=O)[O-])cc1)c1ccc(Cl)cc1` (configuration not stated), the inhibition is 5.51%.

With `Cc1nn(-c2ccc([N+](=O)[O-])cc2)c(N)c1-c1ccccc1`, the inhibition was 0.233%.

With `COc1ccccc1/C=N\Nc1cc(C)nc(-n2nc(C)cc2C)n1`, the inhibition was 0.767%.

Regarding `NC(=O)C[C@@H]1NC(=O)CNC(=O)c2cc([N+](=O)[O-])cc(I)c2NCCC(C(N)=O)NC1=O` (some centres not stated), the inhibition is 1.58%.

Regarding `Cc1nc2ccccn2c(=O)c1NC(=O)c1cccs1`, the inhibition is -0.75%.

With `COc1ccc(Nc2ncc(F)c(N3CCOCC3)n2)cc1`, the inhibition was -0.77%.

With `O=C(C1CCCN(S(=O)(=O)c2ccc([N+](=O)[O-])cc2)C1)N1CCCCC1` (configuration not stated), the inhibition is -2.27%.

As for `CCOc1c(Br)cc(/C=C2\C(=O)N(CCC#N)N=C2C)cc1OC`, the inhibition is 89.5% (active).

In the case of `O=C(COc1ccc(Cl)cc1Cl)NCCCNC(=O)c1cnccn1`, the inhibition was 1.17%.

Regarding `CCOC(=O)c1cc(NC(=O)c2ccc(Cl)cc2)c(=O)oc1-c1ccccc1`, the inhibition was -0.694%.

Turning to `COc1ccc(-c2ccc(CCC(=O)O)n2NC(=O)c2ccc(C(C)(C)C)cc2)cc1`, the inhibition is 3.63%.

For the molecule `CC(C(=O)c1ccc(-c2ccccc2)cc1)[n+]1cccc(Br)c1` (configuration not stated), the inhibition is 0.227%.

In the case of `O=C(CN1CCN(S(=O)(=O)c2ccc(Br)cc2)CC1)Nc1ccccc1C(=O)c1ccccc1`, the inhibition is -0.838%.

As for `CC(OC(=O)c1ccccc1OCc1ccc(Cl)cc1)C(N)=O` (configuration not stated), the inhibition was -4.29%.

`COc1cccc(CN(C)C(=O)CC23CC4CC(CC(C4)C2)C3)c1OC`: the inhibition was 9.37%.

`Cc1ccc(NC(=O)N2CCSc3ccccc32)cc1`: the inhibition is -0.155%.

In the case of `CN(C)c1ccc(C=NCCc2ccc(S(N)(=O)=O)cc2)cc1`, the inhibition was -4.96%.

Take `COc1ccc(C2NC(=S)NC3=C2CCc2ccccc23)cc1OC` (configuration not stated): the inhibition is 45.9% (active).

As for `CCOC(=O)c1cc(S(=O)(=O)NCCc2ccc(OC)c(OC)c2)cn1C`, the inhibition is -0.521%.

With `COc1cccc(NC(=O)CN(C)C(=O)c2ccccc2CCc2ccccc2)c1`, the inhibition was 5.79%.

`Cc1ccc(Nc2ccc(C(N)=O)cc2[N+](=O)[O-])cc1`: the inhibition is 2.38%.

Take `CC1CCC(NC(=O)C2c3ccccc3C(=O)N2Cc2ccc3c(c2)OCO3)CC1` (configuration not stated): the inhibition was -1.41%.

In the case of `COc1cccc(Nc2nc(N)c([N+](=O)[O-])c(NCc3ccco3)n2)c1`, the inhibition is 9.57%.

As to `CCCCCCNS(=O)(=O)c1ccccc1Br`, the inhibition is 8.15%.

`CCOC(=O)N1CCC(NC(=O)CCc2ccccc2)CC1`: the inhibition is -0.782%.

As to `COc1ccc(C(CCN(Cc2ccc(OC)c(OC)c2)C(=O)CCl)c2ccccc2)cc1` (configuration not stated), the inhibition was 77.7% (active).

For the molecule `Cc1nn(Cc2ccccc2)c(C)c1NS(=O)(=O)c1ccccc1`, the inhibition was 1.17%.

For the molecule `CCC(C)N(C(=O)Cn1nc(C)c([N+](=O)[O-])c1C)C1CCS(=O)(=O)C1` (configuration not stated), the inhibition was 2.19%.

On to `COCCN1CCN(C(=O)c2cc(COc3ccc(F)cc3Cl)on2)CC1`, for which the inhibition was -1.15%.

As to `CCOC(=O)C1=C(c2ccccc2)NC(=S)NC1c1ccc(Cl)cc1` (configuration not stated), the inhibition is 8.84%.

With `CN(C(=O)CSc1nnc(N)s1)c1c(N)n(Cc2ccccc2)c(=O)[nH]c1=O`, the inhibition was -0.327%.

Consider `CCn1c(=N)n(CC(=O)c2cccc(OC)c2)c2ccccc21`, for which the inhibition is 5.77%.

With `CCOC(=O)c1c(C)[nH]c2c1-c1ccccc1C(=O)C2=O`, the inhibition was 97.6% (active).

Consider `Cc1ccc(C(=O)N/N=C\c2cc(Br)c(Br)o2)cn1`, for which the inhibition is 32% (active).

For `O=C(c1ccc[nH]c1=S)N1CCN(S(=O)(=O)c2ccc(Br)cc2Cl)CC1`, the inhibition is -3.23%.

`Cc1[nH]n(-c2cccc(Cl)c2)c(=O)c1-c1ccc(Cl)cc1`: the inhibition is 8.51%.

For `COc1cc(C(=O)NCc2ccc3c(c2)cc(C)n3C)cc(OC)c1OC`, the inhibition was 1.47%.

Turning to `CNC(=O)COC(=O)c1cc(-c2ccc(OC)cc2)nc2ccccc12`, the inhibition is -2.37%.

Turning to `O=C(NC1CCc2ccccc21)C12CN(Cc3ccccc3)CC1C(c1cccc([N+](=O)[O-])c1)=NO2` (configuration not stated), the inhibition was 8.13%.

In the case of `O=c1[nH]c2ccccc2n2c(-c3ccccc3)nnc12`, the inhibition is 33.2% (active).

As for `Cc1cccc(OCc2ccc(C(=O)Nc3ccc(F)cc3)cc2)c1`, the inhibition was -2.68%.

Take `O=C(CCCN1C(=O)/C(=C\c2ccccc2)SC1=S)Nc1ccccc1O`: the inhibition was -1.47%.

For `COc1ccc(-c2cc(C(F)(F)F)nc(S(C)(=O)=O)n2)cc1OC`, the inhibition is 42% (active).

In the case of `Oc1ccc(N=Cc2sc3ccccc3c2Cl)cc1`, the inhibition is 34.2% (active).

In the case of `COC(=O)[C@H]1[C@H]2C[C@H]3c4[nH]c5ccccc5c4CCN3C[C@@H]2CC[C@@H]1O`, the inhibition is 0.605% and -6.9%.

Take `CCn1c(CC(=O)Nc2ccccc2)nnc1SCC(=O)N1CCOCC1`: the inhibition is -3.34%.

Take `O=C(Nc1ccccc1Cl)/C(Cl)=C(\Cl)S(=O)c1ccccc1` (configuration not stated): the inhibition was 97% (active).

On to `O=C1N[C@H](Cc2ccccc2)C(=O)N[C@H]1Cc1cn(S(=O)(=O)c2ccccc2)c2ccccc12`, for which the inhibition is 2.29%.

For the molecule `COc1ccc(-c2cc(C(=O)Nc3ccccc3O)c3ccccc3n2)cc1`, the inhibition was -0.565%.

Turning to `Cc1nn(CC(=O)NC2CCCCC2)c(=O)c2cccn12`, the inhibition was -1.92%.

For `S=c1[nH]nc(-c2ccc(Cl)cc2)n1CC1CCCO1` (configuration not stated), the inhibition was -1.85%.

Regarding `CC(C)CC(=O)Nc1nnc(S(=O)(=O)N(C)c2ccc(Cl)cc2)s1`, the inhibition was -1.1%.

For `CSc1ncc(Cl)c(C(=O)Nc2cc(C)ccc2C)n1`, the inhibition is -0.95%.

As to `COC(=O)c1nc(NC(=O)c2ccc(C(C)(C)C)cc2)n[nH]1`, the inhibition is 32.8% (active).

As for `COc1cccc(N2C(=O)CN(Cc3ccccc3)C2=S)c1`, the inhibition is 0.665%.

On to `CCOC(=O)CSc1nnc(CNC(=O)c2cccs2)n1-c1cc(OC)ccc1OC`, for which the inhibition is -0.643%.

On to `CCCOc1ccc(/C=N/NC(=O)C2CC2)c(OCCC)c1`, for which the inhibition was -1.61%.

On to `COc1ccc(S(=O)(=O)/N=C2\C=C(NS(=O)(=O)c3ccccc3)C(=O)c3ccccc32)cc1`, for which the inhibition was 36.2% (active).

Turning to `CCN(CC)c1ccc2cc(C(N)=O)/c(=N\NC(=O)c3ccncc3)oc2c1`, the inhibition was -24.7%.

Turning to `CSc1ccccc1NC(=O)C(C)N1C(=O)c2ccccc2S1(=O)=O` (configuration not stated), the inhibition was 1.38%.

For the molecule `O=C(CCS(=O)(=O)c1ccccc1Cl)Nc1ccc(S(=O)(=O)Nc2ncccn2)cc1`, the inhibition was -0.502%.

With `COc1ccc(-c2ccc(Nc3ccc(S(=O)(=O)N4CCCC4)cc3)nn2)cc1OC`, the inhibition was -1.08%.

`S=C(Nc1ccc(Cl)cc1Cl)N1CCCC1`: the inhibition was -0.599%.

As to `Cc1nnc(NC(=O)CCCOc2ccccc2)s1`, the inhibition was -1.92%.

Regarding `COCc1cc(C)n(CC(=O)NCC2CCCO2)c(=O)c1C#N` (configuration not stated), the inhibition was -0.67%.

As for `Brc1ccc(-c2n(-c3ccccn3)c3ccccc3[n+]2-c2ccccn2)cc1`, the inhibition is 6.87%.

For `COc1ccc2c(c1)C(=C(C#N)C#N)C(=O)N2CCc1ccccc1`, the inhibition is 61.5% (active).

Consider `COc1ccc(-c2nnc(SCC(=O)Nc3cccnc3Cl)n2C)cc1`, for which the inhibition is -0.381%.

On to `Cc1cccc(OCC(=O)NCCNC(=O)c2cccnc2)c1`, for which the inhibition was 4.34%.

For the molecule `CCOc1ccc(C(c2c(C)[nH][nH]c2=O)c2c(C)[nH][nH]c2=O)cc1OCC`, the inhibition was 98.1% (active).

As for `CC1=NNC(=O)C1CCC(=O)N/N=C\c1cccc(Cl)c1` (configuration not stated), the inhibition is -2.34%.

In the case of `CCC(c1nnnn1Cc1ccco1)N(CCc1ccccc1)Cc1cc2ccc(OC)cc2[nH]c1=O` (configuration not stated), the inhibition is 16.5%.

As for `CC(=O)c1cccc(NC(=O)C2COc3ccccc3O2)c1` (configuration not stated), the inhibition was 0.944%.

For `CCOC(=O)c1sc(NC(=O)CCN2CCOCC2)c(C(=O)OCC)c1C`, the inhibition was 2.17%.

For `Cc1ccc(N(Cc2cc3ccccc3[nH]c2=O)C(=O)c2cccs2)cc1`, the inhibition was 0.4%.

Consider `COC(=O)N(NC(=O)C(O)(C(C)C)C(C)C)c1ccccc1`, for which the inhibition is -3.28%.

For the molecule `O=C(Cc1ccccc1F)NC1CCSc2ccccc21` (configuration not stated), the inhibition was -0.276%.

Take `COc1ccc(-c2csc(Cc3nc(O)cs3)n2)cc1`: the inhibition is 8.96%.

Consider `CC(CCn1cccn1)NC(=O)CCc1nnc(CCc2ccccc2)o1` (configuration not stated), for which the inhibition is 36.9% (active).

Turning to `CCc1ccc2c(c1)cc(CN(C(=S)Nc1ccccc1Cl)C1CC1)c1nnnn12`, the inhibition was -0.332%.

Take `O=C(Oc1ccc(Br)cc1C(=S)N1CCOCC1)c1cccc([N+](=O)[O-])c1`: the inhibition is 32.3% (active).

Take `Cc1oc2cc([N+](=O)[O-])c(O)c([N+](=O)[O-])c2c1C(=O)c1ccc(Br)cc1`: the inhibition is 41.5% (active).

For `Cc1ccc(Sc2cc(N3CCOCC3)nc(-c3ccccc3)n2)cc1`, the inhibition was -0.766%.

Consider `CCCNC(=O)CSc1nc(Cc2ccccc2)nc2ccccc12`, for which the inhibition was 15.4%.

As for `N#Cc1c(-c2ccccc2)cc(-c2ccccc2)nc1SCC(=O)O`, the inhibition was 0.292%.

With `O=C(CN1C(=O)CC(c2ccccc2)=Nc2ccccc21)NC1CCCCC1`, the inhibition was -1.07%.

For `O=S(=O)(c1ccc(-c2ccno2)s1)N1CCCCC1`, the inhibition is 0.0995%.

Consider `CCOC(=O)c1ccc(NC(=O)c2cc(=O)[nH]c3ccccc23)cc1`, for which the inhibition is -5.09%.

Take `CCCC/C(C)=N/NC(=O)NC1CCCCC1`: the inhibition was -5.59%.

`CCOc1ccc(NC(=O)c2nc(SCC)ncc2Cl)cc1`: the inhibition was -3.31%.

For `COc1ccc(C(=O)NC(=S)NNC(=O)CCc2ccccc2)cc1`, the inhibition is 34.5% (active).
